# According to the supplement of paper PMC3334620:
# The full ranking holds about 33,000 sequences; the median of “E-score (-0.5 to 0.5)” is about -0.011, and the highest 2% start at about 0.28. The full list was thinned out, with the highest values kept by preference.
# Biological target: T1, Gcr1 (UniProt P07261)
# T1 sequence: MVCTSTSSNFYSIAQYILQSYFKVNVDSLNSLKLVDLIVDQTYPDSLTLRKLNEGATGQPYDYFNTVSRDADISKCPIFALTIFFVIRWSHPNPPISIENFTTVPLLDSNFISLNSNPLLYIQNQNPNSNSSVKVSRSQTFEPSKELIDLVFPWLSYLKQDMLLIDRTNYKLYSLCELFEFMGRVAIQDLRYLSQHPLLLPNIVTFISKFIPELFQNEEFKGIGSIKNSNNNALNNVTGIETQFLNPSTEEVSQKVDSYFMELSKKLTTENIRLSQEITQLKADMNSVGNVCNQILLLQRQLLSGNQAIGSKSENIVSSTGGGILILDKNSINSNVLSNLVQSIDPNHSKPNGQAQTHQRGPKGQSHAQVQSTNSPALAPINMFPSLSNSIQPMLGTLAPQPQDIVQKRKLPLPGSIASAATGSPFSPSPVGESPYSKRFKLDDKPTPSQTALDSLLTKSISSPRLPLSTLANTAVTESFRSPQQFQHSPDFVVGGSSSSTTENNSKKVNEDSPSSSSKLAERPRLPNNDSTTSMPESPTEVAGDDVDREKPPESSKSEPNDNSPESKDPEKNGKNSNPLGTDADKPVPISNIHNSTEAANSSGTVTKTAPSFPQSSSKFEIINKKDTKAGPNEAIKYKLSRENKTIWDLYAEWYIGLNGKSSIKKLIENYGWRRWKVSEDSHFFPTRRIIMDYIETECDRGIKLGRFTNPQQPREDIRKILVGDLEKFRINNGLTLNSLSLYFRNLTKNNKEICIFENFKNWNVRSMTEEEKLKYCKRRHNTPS
# Experiment: PBM E-score (8-mer binding enrichment) (E-score (-0.5 to 0.5)); higher = stronger / more preferred TF binding
# Details: protein concentration: 100 nM; construct: GST-full length
# Outline: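 GST-tagged yeast TFs (full-length or DNA-binding domain) were made by PURExpress in vitro transcription/translation and applied at about 100-200 nM to universal all-10-mer Agilent arrays. The arrays were made double-stranded by primer extension, on fresh or once-stripped slides. Bound protein was detected with fluorescent anti-GST, and scans were normalised with masliner. Each ungapped eight-base word, pooled with its reverse complement, received an E-score (modified Wilcoxon-Mann-Whitney statistic) from the Universal PBM Analysis Suite.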
row,Sequence,PBM E-score
1,CCACCCTA,0.0045
2,ACGTTCTC,-0.172
3,AGATGACG,-0.0775
4,AAGAAAGG,-0.125
5,CTAAACGA,-0.00769
6,GGGGCACA,-0.0447
7,AATACAAC,0.0962
8,ACGACGCG,0.0493
9,AGTAGACG,0.302
10,AGGGAAGC,0.281
11,ATAGAAGC,0.315
12,CCGGAACA,-0.0359
13,AGAATACG,0.182
14,ATTCCTAC,0.0721
15,AGTGGCAA,0.088
16,AGCTGCCG,0.289
17,AGCCATGC,-0.346
18,AGGCCCCG,0.0239
19,AGGATTGA,0.106
20,ATAATGGC,-0.00297
21,CACTAACG,0.00491
22,ACGAAGCT,0.399
23,ATTTGGAG,0.0526
24,CGAAGCTA,0.198
25,AGAAGCCC,0.386

row,Sequence,PBM E-score
1,GGTCGAGA,-0.0372
2,CATAGACG,0.0886
3,GTCAAGGA,0.0238
4,ACGTCCAC,0.104
5,ACTGGAAA,0.0867
6,ACAAGATG,0.294
7,AACTGCCT,-0.0496
8,ATCATCCG,-0.191
9,ATTTTAGG,0.249
10,ACCACTAA,0.285
11,CCACCGCG,-0.0592
12,GAATCCAA,0.309
13,CCGGTTGC,0.317
14,AATACTGG,0.369
15,ACAGAAAA,-0.076
16,ATCCCATG,-0.0862
17,AATCTTGA,0.1
18,CAAGCTAC,0.108
19,AACATTCG,-0.0406
20,CACCACCG,-0.0609
21,CCCGATGA,-0.0833
22,ACGCAGCG,0.244
23,ACGGTGGG,0.116
24,CATTGTTC,-0.0803
25,GAGCAATA,0.0781

row,Sequence,PBM E-score
1,GACGCCCA,0.427
2,GATTCCCC,0.289
3,ACTTCATG,0.0318
4,CCGAAGCC,0.136
5,ACAAGAAT,0.252
6,CGGCACCG,0.143
7,CTATCGAC,-0.0454
8,ACACGCCG,0.199
9,AGGCATCG,0.0175
10,GCCCGGCA,-0.0489
11,CGAAGTAC,-0.022
12,AGATCCAC,0.183
13,GCGGTTCA,-0.231
14,GGATGGCA,-0.167
15,CGGCGCCA,0.308
16,AGCGTCAA,0.0252
17,AGCAGCCG,0.285
18,CAGGATGG,-0.132
19,GTATCCCA,0.339
20,ACGCCCTA,0.178
21,GGAGTCCC,0.286
22,CCTAAATC,0.306
23,TGGCTGAA,0.0392
24,AATAGTGC,-0.175
25,ATTATGGA,0.161

row,Sequence,PBM E-score
1,GAGGAATC,0.345
2,GAAGAAGC,0.318
3,GTTTACCA,-0.022
4,CGCAGTTA,0.15
5,AAGGATGA,-0.116
6,CCTGCCAC,0.0404
7,CCTTCCCA,0.122
8,ATTACAGC,-0.134
9,TGGAACCA,0.357
10,ACTAGCGG,-0.0781
11,AAATGGAA,0.239
12,CCGGGGAA,0.0357
13,GCCACTTA,0.184
14,AGCAAAGG,-0.135
15,AAATCTGC,0.0369
16,CAAGCCGA,-0.038
17,CTATTGGC,0.0102
18,AGAAGAAG,0.437
19,AGCTAATA,0.0193
20,AAGAAGAC,0.0399
21,ACGGCTCG,-0.105
22,ATAGAGAA,-0.111
23,ACAAGAAA,0.155
24,CAGGGTGC,0.234
25,ATAGCTGA,-0.0965

row,Sequence,PBM E-score
1,CCTGTATC,0.324
2,GCAGCTGC,0.249
3,ACGTGTAT,0.0211
4,ACGCTAGA,-0.0413
5,GCAACCAA,0.302
6,CAGCTGTC,-0.0336
7,CAGCCCTC,-0.0883
8,CGTATCTA,0.0661
9,GCACGCTA,-0.0819
10,CCGGCGTA,-0.139
11,ACCGCTTG,-0.0218
12,CATGCTAC,-0.123
13,GCACCTGA,0.0656
14,GGTGCCCA,0.382
15,CTAACCAG,0.0668
16,GGTTTGGA,0.115
17,AGCATCTA,0.319
18,GGGCTCGA,-0.0878
19,AATACAGG,0.343
20,GGGAACCA,0.314
21,GATAACAC,-0.12
22,GATAACCC,-0.017
23,CGGTCCAC,-0.225
24,AGTCTATG,-0.147
25,CAAGATTC,0.122

row,Sequence,PBM E-score
1,GGCTACTA,0.219
2,CGCGTCCC,0.0398
3,CTGGTCGA,-0.3
4,GCATCCCC,0.351
5,ACTGGACT,0.134
6,CGATCGAC,-0.154
7,AAATCTTA,0.111
8,ATGTCCCG,-0.183
9,AGGGAAAT,-0.173
10,AAGCTTCT,0.184
11,AAGAAGCC,0.401
12,GGCACCCA,0.381
13,GACCACAA,0.0254
14,ACTCAACA,0.122
15,GTGTATAA,-0.0442
16,CTAGCCAC,-0.154
17,AGCCCCCG,-0.0643
18,GCAGGGGA,-0.102
19,AAAATAGC,0.272
20,GCCTACTA,0.00583
21,ACTGGATG,0.326
22,TCGTCCCA,-0.0947
23,CCAGAAGC,0.357
24,GCTGCCAC,0.301
25,GAATCCCA,0.367

row,Sequence,PBM E-score
1,CTGCTGCC,-0.0289
2,CAACTTCG,0.107
3,AGCAGCCT,0.369
4,CTGGATTA,0.246
5,AATAGAGA,-0.0168
6,ACTGGACA,0.0644
7,AGAACCAC,0.035
8,CAGCTTCA,0.0949
9,GGCTGCCC,0.272
10,CCCGCGAC,-0.167
11,GAGCGTCC,0.384
12,CCGAGTCA,-0.25
13,ACTTAACC,-0.196
14,AGCATAAT,-0.00272
15,CGGTTGGA,0.0351
16,CCCGAAAG,0.224
17,TAAATACA,0.161
18,GCATCCAC,0.452
19,GTCGGTTA,-0.058
20,AAGACGCT,0.218
21,CGTCCAGA,0.233
22,ACCTGTAC,0.0266
23,CGGCTCCA,0.0712
24,GACAGACC,-0.157
25,TGAAACAA,0.0585
